High-throughput results from PubChem.
Gli-Sufu antag = blocks Gli-Sufu signaling in a luciferase reporter | Sufu-KO-LIGHT fibroblasts, Gli luciferase reporter luminescence | 340,000 tested, 0.74% active | inhibition, % at 5 µM;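 active means inhibition above about 55%, limit read from the data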;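 further: 0% = DMSO-treated cells and 100% = wells with medium but no cells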
MPTP inh = permeability transition pore inhibition; isolated mouse mitochondria, Ca2+ swelling absorbance, 30 min; inhibition, % at 10 µM; 360,000 tested, 1.4% active;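 active means inhibition of 50% or more, scaled per plate between neutral and stimulator controls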;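 further: 0% = DMSO wells given calcium and 100% = 1 mM EGTA wells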
Beta cell apopt = blocks beta cell apoptosis; INS-1E cytokine-induced death, ATP luminescence, 48 h; percent of positive-control rescue, neutral wells zero; protection from apoptosis, % (test concentration not listed); 300,000 tested, 0.8% active;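 active means Every replicate reaches about 75%, or at least half do and their mean reaches it too, limit read from the data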;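 further: 0% = cytokine-treated negative control wells and 100% = positive control rescue; higher means more ATP so stronger rescue from cytokine killing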
Mdm2-MdmX inh = inhibitors of human Mdm2/MdmX interaction | 330,000 tested, 3% active | O15151+Q00987 | SaOS-2 split-luciferase Mdm2/MdmX complementation, luminescence | AID 485346 | inhibition, % at 8 µM;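 active means inhibition of at least 50% at 8 µM in the primary screen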
NR3A LBD binder = modulators (binders) of human NR3A ligand-binding domain | NR3A LBD differential scanning fluorimetry, Tm shift; 0% = protein alone, 100% = glycine-bound protein | Tm shift relative to glycine control, % at 25 µM | 340,000 tested, 2.5% active;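 active means melting temperature shift of at least 10% of the positive control shift, at one fixed dose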
CSC inhib = cancer stem cell inhibition; inhibition, % at 7.5 µM; cancer stem cell-like cells viability, luminescence; 300,000 tested, 1.1% active; in the data active means inhibition above about 75%; tested in HMLE shEcad cells
MPTP counter = mitochondrial membrane potential, counter-screen. shares compounds with MPTP inh. isolated mitochondria, Rhodamine 123 fluorescence. inhibition, % at 10 µM. 5,000 tested, 78% active; in the data active means inhibition above about 22%;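 further: 0% = DMSO vehicle and 100% = positive control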
MPTP swell DR = dose response confirmation of mitochondrial permeability transition pore inhibitors. isolated mitochondria swelling, absorbance. shares compounds with MPTP inh. IC50, µM. 780 tested, 58% active; in the data active means IC50 below about 20 µM
MPTP cs DR = MPTP inhibitor counter-screen activity, dose response; shares compounds with MPTP inh; isolated mitochondria counterscreen, fluorescence read-out; IC50, µM; 780 tested, 49% active; AID 651564; in the data active means IC50 below about 80 µM
* hit, by the source's call; i = inactive; · = no result given. Rows were chosen to be rich in hits. Some 6.6% of all compounds tested hit in one or more screens of this group.

SMILES	Gli-Sufu antag	MPTP inh	Beta cell apopt	Mdm2-MdmX inh	NR3A LBD binder	CSC inhib	MPTP counter	others
O=C(Nc1cccc(Cl)c1)Nc1ccc2c(c1)OCO2	-94.7	99.5*	16.8	-70.8	32.8*	43.6	84.6*
CCc1cc2cc(C)cc(C)c2nc1SCC(=O)N1CCN(C(=O)c2ccco2)CC1	8.4	64.4*	0.8	17.3	-0.9	116.3*	30.1*
CCc1ccc(OCC(=O)Nc2ccc(N3CCN(C(=O)c4ccccc4)CC3)cc2)cc1	19.8	2.3	·	3.8	1.6	28.1	·
CCOC(=O)c1[nH]c2ccc(OC)cc2c1NC(=O)/C=C/c1ccc2c(c1)OCO2	0.6	-8.4	3.6	-2.2	-8.8	16.1	·
CC(=O)COc1cccc2ccc(/C=C/c3ccc(Br)s3)nc12	-2.0	0.0	-1.5	14.5	-6.4	39.5	·
CCN(CC)C(=O)Cn1cc(C(=O)C(=O)NCCc2c[nH]c3ccccc23)c2ccccc21	30.0	-0.9	-1.8	9.3	-5.2	13.3	·
O=C(NC1CC1)C1CCN(C2CCN(C(=O)c3c(F)cccc3Cl)CC2)CC1	-1.7	-1.4	5.2	8.3	-1.1	8.5	·
COc1ccc(C(=O)CSc2nc3ccc([N+](=O)[O-])cc3[nH]2)cc1	-4.0	99.3*	7.1	-16.7	5.6	14.1	85.6*
COc1ccc([C@H]2CC(=O)C=C(c3ccc(CNC(=O)OC(C)(C)C)cc3)C2)cc1	10.5	70.9*	35.9	4.4	2.7	1.6	80.4*
COc1ccccc1NS(=O)(=O)c1cccc(NC(=O)c2[nH]c(C)c(C(C)=O)c2C)c1	3.8	65.8*	75.7*	21.6	-4.6	-4.8	63.8*
CCCc1cnc(Nc2nc(C(N)Cc3ccc(C(F)(F)F)cc3)cs2)nc1 (stereo not drawn)	·	4.6	·	·	·	·	·
COc1ccc(-c2[nH]ncc2CN2CCC(C(=O)c3ccc(F)cc3)CC2)cc1	0.9	0.6	-6.5	19.0	-7.4	-5.0	·
CC(C)c1cccc(-c2csc(C(C)(O)c3ccncc3)n2)c1 (stereo not drawn)	·	95.1*	·	·	·	·	89.2*
COc1cccc(CNC2CCCc3ccccc32)c1OC (stereo not drawn)	12.3	60.2*	2.8	-27.9	0.8	-6.3	4.9	MPTP swell DR=>100;MPTP cs DR=>80
O=C(O)C(C(O)c1ccccc1)[n+]1ccccc1 (stereo not drawn)	-6.1	-1.5	-1.3	1.3	-0.3	-6.6	·
O=C(Cc1ccc(Br)cc1)NCCc1ccc(Cl)cc1Cl	1.6	50.2*	5.6	17.2	0.2	-13.3	68.0*
CN(C)CCCN1c2ccccc2CCc2ccc(Cl)cc21	-3.0	79.5*	-1.4	38.3	0.6	8.4	-15.2
CC(C)Cc1ccc(C(C)C(=O)Nc2ccc(O)cc2)cc1 (stereo not drawn)	18.3	73.0*	-1.3	4.0	-3.9	16.7	37.9*
O=C(NCc1ccc(F)cc1)Nc1cccc([N+](=O)[O-])c1	-11.3	62.5*	1.4	33.8	-19.1	-0.6	94.1*
CCOC(=O)c1c(/N=C/c2cccc(C)c2O)sc2c1CCN(C)C2	0.8	71.3*	2.1	10.7	-6.1	-12.5	-15.7
CN1CCN(c2nc3c(c(=O)n(C)c(=O)n3C)n2Cc2ccc(F)cc2)CC1	3.5	3.8	-2.1	16.9	0.9	-10.8	·
COc1ccc(N=c2cc(-c3ccc(O)cc3)oc3ccccc23)cc1	13.9	68.5*	41.6	-1.9	-1.1	40.3	72.8*
Cc1cccc(C)c1NC(=O)CNC(=O)c1cccc(S(=O)(=O)NCc2cccs2)c1	4.0	-1.8	-5.8	-3.6	1.0	·	·
Cc1ccc(/C=C/C(=O)Nc2ccc([N+](=O)[O-])cc2)o1	-1.8	88.8*	-13.2	11.0	3.1	43.4	75.1*
O=C(O)c1ccc(CP(=O)(c2ccccc2)c2ccccc2)cc1	-4.7	0.2	0.2	3.6	0.5	-13.2	·
SMILES	Gli-Sufu antag	MPTP inh	Beta cell apopt	Mdm2-MdmX inh	NR3A LBD binder	CSC inhib	MPTP counter	others
CC(C)c1ccc(S(=O)(=O)Nc2ccc(SC(F)F)cc2)cc1	26.0	72.2*	-6.9	-15.8	13.0*	·	82.9*
CCOc1cc(/C=N/NC(=O)c2nnn(-c3nonc3N)c2C)ccc1OCc1ccc(C)cc1	·	1.9	·	·	·	·	·
Cc1ccccc1-n1ncc2c1CC(C)(C)CC2NC(=O)CN1CCCC1=O (stereo not drawn)	-1.0	-0.7	-4.7	20.5	3.3	2.0	·
Cc1ccccc1NC(=O)c1oc(=O)c2ccccc2c1-c1ccccc1	-0.5	1.3	-1.9	7.5	-0.7	-9.5	·
COc1cc(C)c(NC(=S)Nc2ccc(Cl)c(Cl)c2)cc1OC	-1.4	100.3*	-5.6	-2.6	1.5	32.5	82.4*
CN(Cc1ccc(F)cc1)C(=O)c1cccc(S(=O)(=O)NCc2ccccc2)c1	4.1	0.7	·	-14.6	0.3	-0.4	·
CCOc1ccc(NC(=O)Nc2cc(OCC(F)(F)F)cc(OCC(F)(F)F)c2)cc1	9.2	80.4*	20.0	47.7	6.5	20.9	70.5*
COc1ccc(OC)c(C(O)c2ncc(-c3cccc4ccccc34)[nH]2)c1 (stereo not drawn)	·	1.3	·	·	·	·	·
CCc1c(C)nc2c(-c3ccccc3OC)c(C)[nH]n2c1=O	3.8	0.2	-2.3	18.5	2.8	-10.9	·
O=C(Nc1cccc(Cl)c1)c1cc(F)cc2c1OCOC2	-22.8	0.4	·	-3.5	0.5	1.9	·
CC[C@H](C)Cc1cn([C@@H](CCCCN)C(=O)NCCCCCCCCCCC(=O)N2CCNCC2)nn1	-2.7	89.1*	-3.7	-2.4	0.9	0.3	-13.3
Cc1[nH]n(-c2ccccc2)c(=O)c1C(C[N+](=O)[O-])c1ccc(Br)cc1 (stereo not drawn)	6.7	73.2*	·	-9.0	-9.7	34.7	36.7*
CCOC(=O)c1ccc(NC(=O)Oc2cc(C)c(Cl)cc2C(C)C)cc1	1.2	63.9*	-1.4	14.3	14.7*	0.2	68.6*
CCc1ccc(/C=C/C(=O)c2ccc(N3CCOCC3)cc2)cc1	-25.4	68.5*	0.4	4.5	2.0	·	14.4	MPTP swell DR=i;MPTP cs DR=18.9*
Cc1cc(C)cc(CC(=O)N2CCC2(C)C(=O)NS(=O)(=O)Cc2ccccc2)c1 (stereo not drawn)	·	1.3	·	·	·	·	·
COCCCNCCCOc1ccc(Cl)cc1C(C)(C)C	5.7	81.5*	8.3	43.9	-3.7	23.1	-15.0	MPTP swell DR=6.01*;MPTP cs DR=>80
Cn1c(SCc2cccc([N+](=O)[O-])c2)nc2c(c1=O)SCC2	23.4	58.5*	10.7	36.3	1.5	8.8	49.2*
COc1ccc(Nc2nc(Cl)nc(N3CCN(c4ccc(OC)cc4)CC3)n2)cc1	·	·	14.3	43.8	·	-14.3	·
O=C1/C(=C/c2ccc(O)cc2)SC(=S)N1CC1CCCO1 (stereo not drawn)	1.3	60.3*	-12.1	-7.5	2.0	28.1	69.8*
O=C(Cn1cnc(S(=O)(=O)N2CCCCC2)c1)NCc1ccco1	-1.9	-1.1	·	15.7	0.7	·	·
Cn1c(=O)c2cc(NC(=O)Cc3ccccc3F)ccc2n1Cc1ccc(Cl)cc1	·	-2.2	·	·	·	·	·
